System: VDR:RXRa (NR concentration 270 nM, RXRa partner concentration 90 nM)
Experiment: PBM binding z-score (relative to random genomic background probes); higher = stronger binding; sequences stand for … in GC…GCGATTGACAGCGTAGAATGAAGG
Description: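 Protein-binding microarray (Agilent 4x180K custom design, double-stranded 60-nt probes: 5' GC cap, 34-nt variable region, 24-nt constant primer region; full probe sequence given). Purified or IVT nuclear receptor:RXRα heterodimers (3:1 NR:RXRα, mostly 270:90 nM) or homodimers were incubated for 1 h in PBS with 2% milk and no ligand, then detected with Alexa488 antibodies. Fluorescence from o1-orientation probes (~5 replicates averaged) was converted to z-scores against 500 random hg19 background probes. Variable regions are seed direct-repeat (DR0–DR5) sites, all their single-nucleotide variants and half-site ablations.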

Row | Sequence | PBM binding z-score
1 | GTTAGCAGGCCATTTGGGTCACTCAATGACGGGC | 0.985
2 | GCGACTGGGGCTTCAGCAGGTTACCATAACTTAA | -0.361
3 | GGAACGAGGGCAAGTTGCTAGCAGAGTTTGATGG | 0.604
4 | CAAACTAGGTCTCGAAAGGTCAAAGTCGAATGAC | 4.71
5 | TCGAGTAGTTTACCAATGGGGCATTCAGCTTTCT | -0.0762
6 | ACTAGCAGGCGAAGTTTGGGTCACTCAAACAAAG | 0.191
7 | AGAATGATGTTATTAAGATCAGGGAATTGCGGTC | 0.0323
8 | CGTCCAAGGTCAATGCTAGGTCAGTCAAAGCATT | 5.1
9 | TGAATGATGTTATAAGATCAGGGAACGTTGCAAA | -0.175
10 | TTACCAAGGTGAAGGTCTTTGATCCCTCTGTAGA | -0.00925
11 | CCGACTGGGGCAAAGGTTTCCATACTCAGTACGA | -0.277
12 | CCTACTGGGCCAAAAAGGTCATGGATGCCGATAA | 4.54
13 | CCTAGTGGGTCAAGGTCACACACGCTATAGGTAC | 4.64
14 | CAAACTAGGTCAATGGTCAAAGTCGAGCCAACCA | 1.67
15 | GCATATAGGTAGTACAAGGTGAAAGTCCGATTGT | 0.154
16 | ACTAGTTGGTCAACTGAGGTCACACACAATTCGG | 5.33
17 | TGAATGAGGTTATAAGATCAAGGAACGTTGCAAA | 1.1
18 | TCATATAGGTAAATGCTAGGTGGAAGTCCGATCT | 0.687
19 | AGAATGATGTTACCAAAGATCAGGGAAACGCTTG | -0.205
20 | CCTTACGGGTCACTCCAGGTTATAACATCGGAGT | 4.09

Row | Sequence | PBM binding z-score
21 | AGAATGAGGTTACCAAAGATCAGGGAAACGCTTG | 1.37
22 | CCGACTGGGGCATACGGTTACCATAAGCCAGCCC | -0.577
23 | TCATATAGGTAACCAGGTGAAAGTCCGTAAGTTA | 1.06
24 | CCTCGGAGGACAACAGGAGGTCAGAGCTGCCAGA | 2
25 | CGAACTAGGTCAAGGACAGCGAATCTCCGCACGC | 1.31
26 | TTACCAAGGTGAGCTGAGGTCGTTTATCCAACTC | 4.32
27 | ACTATTAGTTGAGACGAGGGAAACCGATAGGTTG | -0.364
28 | CCGACTGGGGCAAAGGTTACCATTCTCAGTACGA | 1.43
29 | ACTAGTTGGTCAGCTGACGTCACACACAATTCGG | 0.0123
30 | TCTGCTAGGTCAACGATGTTCAGCTAATCTGCTA | 1.67
31 | TATACAGGTTCAAAGGCCAGAGTACGAATGTCGA | 3.76
32 | AGACTGAGGTTACCAAAGATCAGGGAAACGCTTG | 1.13
33 | TCTAGCAGGCCAGAGCGTCACTCAAGAGGTACGG | -0.608
34 | ACTAGCAGGACAAGTTTGGGTCACTCAAACAAAG | 0.698
35 | CCGACTGGGGCAGAAAGGCTACCATACCATCCGG | -0.639
36 | CCTTACGGGTCAAGATTATAGCACGGGTGGTACG | 2.9
37 | GCAGACAGGTGAAACGCAGGTAACTCAGGGTGGC | -0.544
38 | CGAACTAGGTCATCCAGGACAGTGACTACATTGA | 4.29
39 | TCGAGTAGGTTACCTATGGGGCATTCAGCTTTCT | -0.0814
40 | CGTCCAAGGTCAAACGTCAGTGAAGAGATGACGG | 4.37

Source: the supplement of paper PMC6555819
